Assay results taken from PubChem BioAssay.

target: Luciferin 4-monooxygenase (Photinus pyralis) (UniProt P08659); test: inhibition of purified Photinus pyralis luciferase – biochemical, luminescence, purified enzyme, 2006 set, primary screen (AID 1141); details: purified firefly luciferase, SteadyGlo luminescence, 30 min; higher = more signal, called active from +8 up or from −8 down;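 also: cell-free assay with purified firefly luciferase at 100 ng per well in PBS; test concentration not given here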
Sequence (P08659 whole entry, looked up): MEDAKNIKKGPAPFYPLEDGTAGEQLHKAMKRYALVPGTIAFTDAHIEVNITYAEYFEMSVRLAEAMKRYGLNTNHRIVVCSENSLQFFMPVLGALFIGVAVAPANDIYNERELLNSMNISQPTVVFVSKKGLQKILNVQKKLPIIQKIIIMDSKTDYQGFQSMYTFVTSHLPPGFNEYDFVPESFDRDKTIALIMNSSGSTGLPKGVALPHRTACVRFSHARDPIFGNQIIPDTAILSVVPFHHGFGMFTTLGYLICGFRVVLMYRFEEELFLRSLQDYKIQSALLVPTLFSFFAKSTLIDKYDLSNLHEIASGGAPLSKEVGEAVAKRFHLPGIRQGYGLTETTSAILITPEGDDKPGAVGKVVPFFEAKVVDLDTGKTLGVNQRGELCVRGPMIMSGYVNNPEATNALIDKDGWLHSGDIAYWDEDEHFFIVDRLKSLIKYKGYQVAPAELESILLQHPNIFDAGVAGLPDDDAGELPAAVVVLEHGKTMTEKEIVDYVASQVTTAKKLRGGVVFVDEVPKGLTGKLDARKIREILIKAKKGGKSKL

z-score, inactive:
COC(=O)C[C@H]1O[C@@H](CCc2ccccc2)[C@@H](C)[C@@H]1[Si](C)(C)c1ccc(OC)cc1 0.301
CC(=CC1CCCCC1)[C@@H](NC(=O)c1cccnc1)c1ccc(-c2ccccc2)cc1 0.722
[N-]=[N+]=Nc1ccccc1C[C@]1(C(=O)NCC(O)CO)N=C(c2ccc(OCCCO)cc2)O[C@H]1c1ccccc1 (stereo partly specified) -1.78
COCC(=C=CC[C@H](O)c1cccc(OCCO)c1)CCO 0.415
COC(=O)[C@H](Cc1ccccc1)N[C@H](/C=C/C1CC1)[C@@H](O)Cc1ccccc1 0.723
C=CCOC(=O)[C@H]1[C@@H]2C(=O)O[C@@H](c3ccccc3)[C@@H](c3ccccc3)N2[C@@H](c2ccc(OCCOC(=O)[C@@H]3C[C@@H]4C(=O)N5CCC[C@H]5C(=O)N4[C@@H]3c3cccc(OCCO)c3)cc2)[C@]12C(=O)Nc1ccc(I)cc12 -1.12
COCC(=C=CC[C@@H](O)c1ccc(OCCO)cc1)C[C@@H](O)c1ccccn1 -0.501
COc1ccc([Si](C)(C)[C@@H]2[C@@H](CCO)O[C@]3(C(=O)N(Cc4cccc(N5CCOC5=O)c4)c4ccccc43)[C@H]2C)cc1 -0.335
[N-]=[N+]=Nc1ccccc1[C@H]1OC(c2ccc(OCCCO)cc2)=N[C@@]1(Cc1ccccc1)C(=O)N1CCOCC1 -5.58
CN1C(=O)C2C=CC(C(O)C=Cc3ccc([N+](=O)[O-])cc3)N(Nc3ccccc3)C2C1=O (stereo unspecified) -1.02
C#CCOc1ccc(C[C@@H](C(=O)OC)N(CC#C)[C@@H](/C=C/C2CC2)[C@H](O)Cc2ccccc2)cc1 -0.497
O=C(NCc1ccccc1)[C@@H]1c2ccccc2C(=O)N(C2Cc3ccccc3C2)[C@H]1c1ccc(CO)cc1 0.111
COC(=O)c1c2oc(c1C(=O)OC)C(=O)NC1(CCCCC1)c1cn(nn1)C[C@H](Cc1ccccc1)NC(=O)N[C@H](CO)CC2 0.893
CCCCCCc1nc(-c2ccc(-c3ccc(Cl)c(Cl)c3)o2)cc2c1[Si](C(C)C)(C(C)C)O[C@H]2c1ccccc1 0.712
COCCOC(=O)N1C(=O)[C@@]2(c3cc(C#CC4(O)CCCCCC4)ccc31)[C@H](C(=O)Nc1nc3ccccc3s1)[C@H]1C(=O)O[C@H](c3ccccc3)[C@H](c3ccccc3)N1[C@@H]2c1ccc(OCCO)cc1 -3.29
COC(=O)[C@@]1(Cc2ccc(OC)cc2)[C@H]2c3cc(C(=O)N4CCCC4)n(CCCNc4ncc(C(F)(F)F)cc4Cl)c3C[C@H]2CN1C(=O)c1ccccc1 2.54
COC(=O)[C@@]1(Cc2ccc(OC)cc2)[C@H]2c3cc(C(=O)N4CCCC4)n(CCc4ccc(O)c(O)c4)c3C[C@H]2CN1C(=O)c1ccccc1 -7.43
Cc1c(NC(=O)/C(C#N)=C/c2cccc([N+](=O)[O-])c2)c(=O)n(-c2ccccc2)n1C -1.09
C[N+](C)(C)CCCC[C@@H]1NC(=O)[C@@H]2C[C@H](C(=O)NCCCCCCNC(=O)CS)[C@H](c3ccc(O)cc3)N2C1=O 0.182
COC(=O)[C@@]1(Cc2ccccc2)[C@H]2c3cc(C(=O)N4CCCC4)n(Cc4ccc(O)c(OC)c4)c3C[C@H]2CN1C(=O)c1ccccc1 1.04
O=C1O[C@@H](c2ccccc2)[C@@H](c2ccccc2)N2[C@@H](c3ccccc3OCCO)[C@]3(C(=O)Nc4ccccc43)[C@@H](C(=O)O)[C@H]12 -1.55
CCCNC(=O)[C@@H]1c2ccccc2C(=O)N(Cc2ccccc2OC)[C@H]1c1ccc(CO)cc1 -0.452
CC[C@@H]1C=C(C(=O)O)[C@H](c2ccc(C)cc2)N1S(=O)(=O)c1ccc(C)cc1 2.28
O=C1O[C@H](c2ccccc2)[C@H](c2ccccc2)N2[C@H]1[C@@H](C(=O)NC[C@H](O)c1ccccc1)[C@]1(C(=O)Nc3ccccc31)[C@H]2c1ccc(O)cc1 0.363
Cc1ccc(S[C@]2(C(=O)NCC(C)C)CC(=O)N(Cc3cc(C(F)(F)F)cc(C(F)(F)F)c3)[C@@H]2c2ccc(CO)cc2)cc1 0.111
COCCOC(=O)N1C(=O)[C@@]2(c3cc(C#CC4=CCCCC4)ccc31)[C@H](c1ccc(OCCO)cc1)N1[C@H](c3ccccc3)[C@H](c3ccccc3)OC(=O)[C@H]1[C@@H]2C(=O)N1CCc2cc(OC)c(OC)cc2C1 -2.35
